Marburg entry inh: blocks Marburg virus binding to or entry into cells. Potency, µM (series often up to 37.8 µM), for the others: at the highest dose activity change, negative = inhibition, most hits filed as inhibitors. 300,000 compounds, 1.8% hits. Marburg virus pseudotyped entry inhibition, cell reporter. AID 540276; calls by dose curve; tested in HEK293 cells; further: potency means the concentration at half of the fitted maximal effect; on the % scale 0 is the no-effect control and ±100 the full control effect
Pf growth 48h: P. falciparum growth inhibition at 48 hours (one generation) | P. falciparum luciferase growth in erythrocytes, 48 h | Potency, µM (titrated, usually from 28.7 µM), inactives show at the highest dose activity change, negative = inhibition, hits mostly inhibitors | 310,000 compounds, 5.9% hits; further: potency means the concentration at half of the fitted maximal effect; on the % scale 0 is the no-effect control and ±100 the full control effect
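Luciferase-expressing P. falciparum in infected erythrocytes (2% hematocrit, 0.1% parasitemia final) in RPMI 1640/0.5% Albumax were exposed to compound for 48 hours at 37 C, 5% CO2; growth read as luminescence.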
HCV inh: inhibitors of hepatitis C virus infection. Huh7.5.1 HCVcc-Cre infection, luciferase reporter, 44 h. Potency, µM (doses to about 41.8 µM), for inactives: at the top dose activity change, negative = inhibition, usual class: inhibitors. 340,000 compounds, 3.4% hits; further: potency means the concentration at half of the fitted maximal effect; on the % scale 0 is the no-effect control and ±100 the full control effect
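Antiviral activity was scored by luciferase reporter output from cells infected with HCVcc-Cre (~0.5 moi) in presence of compound, 44 h infection period, cells seeded 1,000/well 4 h prior.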
HCMV antiviral: human cytomegalovirus inhibition | HFF cells, HCMV-luciferase reporter, 72 h; hits give low values | activity change, negative = inhibition, % at 57.5 µM | 410,000 compounds, 4.5% hits; in the data active means activity change below about -60%; inconclusive means no clear call, values can overlap the other calls; inactive means above about -39%; further: on the % scale 0 is the no-effect control and ±100 the full control effect
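Two-dose cell screen: HFF monolayers treated with compounds and infected with luciferase-expressing HCMV at 1 PFU/cell, 72 h at 37C, then lysed for luciferase measurement.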
Lassa entry inh: Lassa virus entry inhibition; Potency, µM (doses to about 37.9 µM), for the others: at the highest dose activity change, negative = inhibition, hits mostly inhibitors; 300,000 compounds, 1.2% hits; Lassa virus pseudotype entry inhibition, cell reporter; AID 540256; calls by dose curve; tested in HEK293 cells; further: potency means the concentration at half of the fitted maximal effect; on the % scale 0 is the no-effect control and ±100 the full control effect; nearly all actives have a fitted effect of over 50% in size
Pf growth 96h: P. falciparum growth inhibition at 96 hours | Potency, µM (titrated, usually from 28.7 µM), for inactives: at the top dose activity change, negative = inhibition, hits mostly inhibitors | AID 504834 | 320,000 compounds, 6.9% hits | P. falciparum luciferase reporter growth, 96 h; further: potency means the concentration at half of the fitted maximal effect; on the % scale 0 is the no-effect control and ±100 the full control effect
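Delayed-death screen, second-generation endpoint: infected erythrocytes, 2% hematocrit, 0.05% parasitemia final; 96 hours at 37 C, 5% CO2; luciferase detection reagent; luminescence decrease equals reduced growth.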
WI-38 tox: counter-screen for perinucleolar compartment inhibitors: WI-38 cytotoxicity. WI-38 normal lung fibroblasts, ATPLite luminescence ATP viability, 24 h. AID 2729. Potency, µM (series often up to 46.1 µM), without a hit: at the highest dose activity change, negative = cytotoxicity, most hits filed as inhibitors. shares compounds with Marburg entry inh. 120 tested, under 10 active
PNC assembly inh: confirmation of perinucleolar compartment assembly inhibitors. shares compounds with Marburg entry inh. 120 compounds, 50% hits. PC3M PTB-GFP, PNC prevalence imaging, 16 h. Potency, µM (titrated, usually from 46.1 µM), inactives show at the highest dose activity, negative = PNC inhibition, most hits filed as inhibitors
PC3M casp3-7: counter-screen for PNC inhibitors: PC3M caspase 3/7 activation. shares compounds with Marburg entry inh. PC3M-GFP caspase 3/7 activation, luminescence, 24 h. activity change, positive = activation, % at 46.1 µM. 120 tested, under 10 active
HCV inh confirm: confirmation of hepatitis C virus inhibitors. shares compounds with HCV inh. HCVcc-Cre infectious virus cell assay, luciferase, inhibition. Potency, µM (doses to about 41.8 µM), for the others: top-dose activity, negative = inhibition, hits mostly inhibitors. 640 compounds, 78% hits. AID 720575; further: potency means the concentration at half of the fitted maximal effect; nearly all actives have a fitted effect of over 80% in size
HCV host tox: toxic to HCV host cells, flagging false HCV inhibitors. Potency, µM (highest dose often 41.8 µM), for inactives: at the top dose activity change, negative = cytotoxicity, usual class: inhibitors. shares compounds with HCV inh. 640 compounds, 22% hits. HCV host cell line cytotoxicity counterscreen;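 further: potency means the concentration at half of the fitted maximal effect; 44 h compound exposure; on the % scale 0 is the no-effect control and ±100 the full control effect; nearly all actives have a fitted effect of over 55% in size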
* marks the source's active call; other numbers are inactive results; ? = inconclusive; / = no result shown; [ ] = remark or other dose. Rows were chosen to be rich in hits. Some 14% of all compounds tested hit in one or more screens of this group. Unless noted, the call rests on the fitted dose curve; in most records, active means well fitted curve in the direction sought with a large enough effect; inconclusive means small, poorly fitted or top-dose-only effect, or another doubt; inactive means no such curve, though single readings can be large; an effect the other way counts as inactive or inconclusive.

SMILES	Marburg entry inh	Pf growth 48h	HCV inh	HCMV antiviral	Lassa entry inh	Pf growth 96h	HCV inh confirm	HCV host tox	others
CCOC(=O)C1CCCN(S(=O)(=O)c2ccc(S(=O)(=O)N(CC)CC)cc2)C1 (stereo not given)	/	-24%	0.89µM*	-70*	/	0%	0.7µM*	1.8µM*
Cc1cc(Cl)ccc1N(CC(=O)NCc1ccccc1)S(C)(=O)=O	/	0%	?	35	/	0%	/	/
Cc1cc(C)n(-c2ccc(C(=O)Nc3ccc4c(c3)OCCO4)cc2)n1	-26%	31%	?	5	4%	-3%	?	-29%
Cc1cc2oc(C(=O)NCCc3ccc(S(N)(=O)=O)cc3)c(C)c2cc1C	-6%[46.1 µM]	-21%	?	-21	-27%[46.1 µM]	0%	?	23%
Cc1ccc(C)c(NC(=S)NC(NC(=O)Cc2cccc3ccccc23)C(Cl)(Cl)Cl)c1 (stereo not given)	13µM*	/	2.2µM*	-98*	7.9µM*	2.6µM*	11µM*	31µM*
CC(OC(=O)c1ccc2ccccc2c1)C(=O)N(C)Cc1ccccc1 (stereo not given)	/	?	?	-13	/	13%	/	/
COc1ccc(Cl)cc1NC(=O)C(OC)c1ccccc1 (stereo not given)	?	-29%	6.3µM*	-12	-25%	8%	20µM*	26%
C=CCn1c(-c2cccs2)nc2ccccc21	15%[46.1 µM]	9%	?	-26	6%	4%	-28%	-35%
O=c1[nH]c(=S)[nH]c2c1C(c1ccc(F)cc1)OC(CCC(F)(F)F)C2 (stereo not given)	/	/	/	9	/	/	/	/
COc1cc(OC)c(NC(=O)c2cccc(F)c2)cc1Cl	9%	15%	?	8	?	40%	?	35%
Cc1ccc(S(=O)(=O)N(C)c2ccc(OCC(=O)Nc3nc4ccccc4s3)cc2)cc1	15µM*	4.7µM*	?	-80*	?	3.3µM*	/	/	WI-38 tox=-20%;PNC assembly inh=?;PC3M casp3-7=-10
CC1C(=O)N(Cc2cn(CCC3OCCCO3)nn2)CCS(=O)(=O)N1Cc1ccc(-c2ccc(F)nc2)cc1 (stereo not given)	/	/	/	-16	-2%[46.1 µM]	/	/	/
CC(=O)OC1=CN(Cc2ccccc2)S(=O)(=O)c2ccccc21	8%[46.1 µM]	/	/	-5	-18%[46.1 µM]	/	/	/
CCOC(=O)c1cc2c(ccc3nc(C)c(C)c32)[nH]c1C	/	?	3.2µM*	-17	/	-3%	13µM*	20%
CC(=O)Nc1cccc(Oc2ncnc3scc(-c4ccc(C)cc4)c23)c1	-18%	15%	?	-66*	?	?	/	/	WI-38 tox=27%;PNC assembly inh=-1%;PC3M casp3-7=-5
O=C(N/N=C/c1cccc([N+](=O)[O-])c1)c1cc[n+](CCO)cc1	/	82%	3%	-9	/	28%	/	/
CC(=O)N1C[C@H]2CON(C)[C@H]2C[C@H]1c1ccc(-c2ccc(C#N)cc2)cc1	/	/	/	0	/	/	/	/
NS(=O)(=O)c1ccc(CNc2nc(-c3cccnc3)nc3ccccc23)cc1	-29%[46.1 µM]	?	-23%	-2	3%[46.1 µM]	?	/	/
COc1cc(C2c3c([nH]c(=O)[nH]c3=O)Nc3ccc4ccccc4c32)cc(OC)c1OC (stereo not given)	-29%[46.1 µM]	?	17%	6	?	?	/	/
CCc1c(C)nc2ncnn2c1NCCc1ccc(Cl)cc1	?	?	?	?	?	-17%	7µM*	?
CCCCSc1nc2sc3c(c2c(=O)n1-c1ccccc1)CCN(C)C3	/	5.2µM*	?	9	/	4.1µM*	13µM*	21%
Cc1cc(C(=O)CSc2nnc(-c3ccco3)o2)c(C)n1Cc1ccco1	-18%	-11%	?	-34	1%	?	16µM*	?
CCOCCCNC(=O)c1ccc(Cn2c(=O)c3cccn3c3cccnc32)cc1	/	/	/	-20	-13%[46.1 µM]	/	/	/
COc1ccc(S(=O)(=O)NCC(c2ccc(N(C)C)cc2)N2CCc3ccccc32)cc1F (stereo not given)	/	/	/	32	9%[46.1 µM]	/	/	/
COc1ccccc1NS(=O)(=O)c1cc(NC(=O)/C=C/c2cccs2)ccc1N1CCOCC1	?	12µM*	?	-13	-4%	?	20µM*	10%
SMILES	Marburg entry inh	Pf growth 48h	HCV inh	HCMV antiviral	Lassa entry inh	Pf growth 96h	HCV inh confirm	HCV host tox	others
Cc1cc(=O)[nH]c(N=N/C(=N/Nc2ccccc2C)c2ccccc2)n1	0.79µM*	-5%	?	-86*	4µM*	/	/	/	WI-38 tox=-7%;PNC assembly inh=?;PC3M casp3-7=-8
CCN(C(=O)c1cc(Cl)ccc1Cl)C1CCS(=O)(=O)C1 (stereo not given)	2%[46.1 µM]	31%	5%[8.37 µM]	11	14%	73%	/	/
Cn1c(SCc2ccc(F)cc2Cl)nc2ccccc2c1=O	?	?	?	?	?	?	6.3µM*	14µM*
CCOc1cc(CNc2ccc3c(c2)CCC3)ccc1OC	-1%	/	/	/	/	-57%	/	/
CC(C)c1cc(C(=O)O)c2cnn(C(C)C)c2n1	/	16%	-8%	0	/	42%	/	/
O=C(COC(=O)Cc1ccsc1)NCC1CCCCC1	3%[46.1 µM]	/	-11%	15	-4%	20%	/	/	WI-38 tox=-9%;PNC assembly inh=-13%;PC3M casp3-7=0
CCOC(=O)c1cc2n(c1/N=C/N(C)C)-c1ccccc1C2=O	?	/	?	31	?	?	?	35%
O=C(O)c1ccc(/C=N/NC(=S)NC2CCCCC2)cc1	1%[46.1 µM]	75%	14%	56	-3%	84%	/	/
O=S(=O)(c1ccc(Cl)cc1)c1nc(-c2cccs2)oc1N1CCCCC1	?	/	/	9	0%[46.1 µM]	/	/	/
Cc1cc(NC(=S)N(CCN2CCCCC2)Cc2ccco2)ccc1Cl	?	?	8.9µM*	?	?	?	25µM*	-14%
